# Results filed as inconclusive are left out. Calls of active or inactive are those of the source. Unless noted, no rule for the calls is given here.
# Experiments:
# [1] = qHTS profiling of the MIPE4 collection as inhibitors of Plasmodium falciparum (3D7) proliferation (AID 743344);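 also: scaled between DMSO vehicle wells and 0.29 µM artemisinin as full inhibition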; conditions: P. falciparum 3D7 in erythrocytes, SYBR Green DNA fluorescence, 72 h; at 28.5 µM unless noted
# Outline: (§1)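 Erythrocytes infected with P. falciparum (0.3% parasitemia, 2.5% hematocrit) incubated with compounds 72 h at 37 C, 5% CO2. Lysis with saponin/Triton buffer containing SYBR Green I, overnight at room temperature in the dark; DNA fluorescence (485/535 nm) normalised to 0.29 uM artemisinin and DMSO.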
# [2] = qHTS profiling of the MIPE4 collection as inhibitors of Plasmodium falciparum (DD2) proliferation (AID 743345); conditions: P. falciparum Dd2 in erythrocytes, SYBR Green DNA, 72 h; at 28.5 µM unless noted
# Outline: as §1
# [3] = qHTS profiling of the MIPE4 collection as inhibitors of Plasmodium falciparum (DD2) proliferation (Rep 2) (AID 743346); conditions: P. falciparum Dd2 in erythrocytes, SYBR Green DNA, 72 h; at 28.5 µM unless noted
# Outline: as §1
# [4] = qHTS profiling of the MIPE4 collection as inhibitors of Plasmodium falciparum (HB3) proliferation (AID 743347);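 also: plate controls were DMSO vehicle wells for no effect and artemisinin wells for full effect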; conditions: P. falciparum HB3 in erythrocytes, SYBR Green DNA, 72 h; at 28.5 µM unless noted
# Outline: as §1
# [5] = High-throughput drug toxicity screening in the BPDCN cell line Gen2.2 (AID 1224824); conditions: Gen2.2 BPDCN cells; at 45.8 µM (top of the series) unless noted;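 also: cells exposed to compounds for 48 h before reading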
# Outline: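 Seed 500 exponentially growing Gen2.2 cells/well; add compounds by pin tool; incubate 48 h, 37 °C, 5% CO2; add CellTiter-Glo, 15 min RT; read luminescence. % activity vs DMSO (100%) and bortezomib (0%).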
# [6] = High-throughput drug toxicity screening in the BPDCN cell line Cal-1 (AID 1224825); conditions: Cal-1 BPDCN cell viability, qHTS; at 45.8 µM (top of the series) unless noted
# Outline: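 500 Cal-1 cells/well, RPMI + glutamine + 10% FBS (phenol red-free); cpd added by pin tool; 48 h, 37C, 5% CO2; CTG 15 min RT, lumi read. Normalised: DMSO 100%, bortezomib 9.2 uM 0%.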
# [7] = qHTS profiling for inhibitors of Plasmodium falciparum (3D7) proliferation (AID 743322);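 also: infected erythrocytes exposed to compound for 72 h before lysis; 100% = DMSO vehicle wells and 0% = 0.29 µM artemisinin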; conditions: P. falciparum 3D7 proliferation; at 28.7 µM (top of the series)
# Outline: as §1
# [8] = qHTS profiling for inhibitors of Plasmodium falciparum (HB3) proliferation (AID 743324; active = well fitted curve in the direction sought with a large enough effect; an effect the other way counts as inactive or inconclusive;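 also: 100% = DMSO vehicle wells and 0% = artemisinin-treated control wells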); conditions: Plasmodium falciparum HB3 blood-stage proliferation; at 28.7 µM (top of the series)
# Outline: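 P. falciparum HB3 grown in erythrocytes (0.3% parasitemia, 2.5% hematocrit final) with compound for 72 h at 37 C, 5% CO2. Parasite DNA detected by SYBR Green after saponin/triton lysis overnight; normalized to 0.29 uM artemisinin and DMSO.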
# [9] = qHTS assay for measurement of the activity of small molecule inhibitors on Zika virus induced Caspase-3 activity in human iPSC derived neural progenitor cells (hNPCs) (AID 1224857; active = well fitted curve in the direction sought with a large enough effect; an effect the other way counts as inactive or inconclusive; also: % of control where 0% means no effect; nearly all actives have a fitted effect of over 65% in size)
# Outline: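 Quantitative HTS format: human iPSC neural progenitors, 1 h compound pretreatment, ZIKV 2 FFU/cell for 6 h at 37 C. Percent inhibition derived from luminescent caspase-3/7 signal between uninfected and infected controls.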
SMILES,"parasite growth, % of DMSO control [1]","parasite growth remaining, % of DMSO control (lower = more inhibition) [2]","parasite growth, % of control (lower = inhibition) [3]","growth, % of control [4]","cell viability, % of control (lower = more cytotoxic) [5]",viability (% of control) [6],remaining parasite growth % (stronger effect = lower value) [7],"remaining proliferation (% of control), lower = more inhibition [8]",Potency [9]
O=C(CCc1ccc(O)cc1)c1c(O)cc(O)cc1O[C@@H]1O[C@H](CO)[C@H](O)[C@H](O)[C@H]1O,272%,79.6%,57.9%,54%,238%,107%,–,–,–
O=c1cc(-c2ccc(O)cc2)oc2cc(O)cc(O)c12,7.22%,42.9%,6.57%,3.14%,8.72%,4.48%,–,–,–
Nc1nc(F)nc2c1ncn2[C@@H]1O[C@H](COP(=O)(O)O)[C@@H](O)[C@H]1O,27.2%,19.9%,10.9%,8.49%,97.6%,12.5%,–,–,–
C[C@H](NC(=O)c1sccc1OCc1ccc(Cl)cc1)c1ccccc1,13.9%,14.8%,10.7%,3.82%,181%,45.5%,–,–,–
COc1ccc(-c2coc3cc(O)cc(O)c3c2=O)cc1,36.9%,99.4%,46.3%,15.1%,308%,86.9%,–,–,–
CC1(C)CCC2=C(O1)c1ccccc1C(=O)C2=O,22.8%,71%,–,20.3%,4.24%,4.06%,–,–,–
O=C1Nc2ccc(Cl)cc2C(C#CC2CC2)(C(F)(F)F)O1 (stereo not given),40.8%,76%,57.2%,63%,75.6%,56.5%,–,–,–
COc1cccc(-c2cc(=O)c3ccccc3o2)c1N,73.4%,91.1%,–,60%,45.3%,9.08%,–,–,–
CCC(=O)O[C@]1(C(=O)CO)CC[C@H]2[C@@H]3CCC4=CC(=O)CC[C@]4(C)[C@@H]3CC[C@@]21C,37.1%,93.6%,38.1%,31%,84.6%,81.8%,–,–,–
CC[C@]1(O)C[C@@H]2CN(CCc3c([nH]c4ccccc34)[C@@](C(=O)OC)(c3cc4c(cc3OC)N(C=O)[C@@H]3C45CCN4CC=C[C@](CC)([C@H]45)[C@@H](OC(C)=O)[C@]3(O)C(=O)OC)C2)C1 (stereo not given in full),5.87%,10.2%,16.2%,3.8%,15%,51.8%,–,–,–
CO[C@H]1C(=O)[C@]2(C)[C@@H](OC)C[C@H]3OC[C@@]3(OC(C)=O)[C@H]2[C@H](OC(=O)c2ccccc2)[C@]2(O)C[C@H](OC(=O)[C@H](O)[C@@H](NC(=O)OC(C)(C)C)c3ccccc3)C(C)=C1C2(C)C,4.99%,13.7%,21.2%,3.01%,28.9%,13%,–,–,–
COc1ccc(-n2c(C)c([N+](=O)[O-])c3ccc(O)cc32)cc1,80.7%,78.7%,–,34.7%,46.7%,–,–,–,–
COc1cccc2c1CCCC2CCCN1CCN(C2CCCCC2)CC1 (stereo not given),6.86%,54.8%,16.3%,5.02%,–,11.1%,-0.577%,1.97%,inactive
CO[C@H]1C=CO[C@@]2(C)Oc3c(C)c(O)c4c(O)c(c5c(c4c3C2=O)NC2(CCN(CC(C)C)CC2)N=5)=NC(=O)C(C)=CC=C[C@H](C)[C@H](O)[C@@H](C)[C@@H](O)[C@@H](C)[C@H](OC(C)=O)[C@H]1C,5.28%,17.8%,–,5.92%,–,97.3%,–,–,inactive
COc1cc(O)c2c(c1)C(=O)c1cc(C)cc(O)c1C2=O,81.1% [at 9.64 µM],92.9% [at 9.64 µM],84.4% [at 9.64 µM],47.7% [at 9.64 µM],–,101% [at 23.2 µM],–,–,inactive
CS(=O)c1ccc(-c2nc(-c3ccc(F)cc3)c(-c3ccncc3)[nH]2)cc1 (stereo not given),19.5% [at 57.5 µM],26.4% [at 57.5 µM],–,7.77% [at 57.5 µM],–,14.2% [at 92.2 µM],–,20.3%,inactive
N#CC(=C(N)Sc1ccccc1N)C(C#N)=C(N)Sc1ccccc1N,4.41%,12.1%,–,5.29%,16.6%,–,–,–,–
COc1cc2ncnc(-n3nc(-c4ccccn4)nc3N)c2cc1OC,15.5%,31.2%,11.1%,6.36%,–,46.1%,68.8%,74%,inactive
CC1(C)CCC[C@@]2(C)[C@@H]1CC[C@@]1(C)OC(=O)C[C@H]21,81.6%,136%,56.5%,64.8%,–,102%,–,–,–
